# PGK inhibitor – inhibitors of T. brucei phosphoglycerate kinase | AID 602233 | Potency, µM (titrated, usually from 57.5 µM), actives largely listed as inhibitors | 0.043% of 380,000 active | PGK/GAPDH coupled, Kinase-Glo luminescence, 60 min | P07378; further: nearly all actives have a fitted effect of over 60% in size
#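 Luminescent ATP detection (Kinase-Glo Plus) follows a 60-minute room-temperature incubation, with wells lacking PGK as controls. Buffer: 100 mM TEA (pH 7.6), 5 mM MgCl2, 0.01% Tween-20. Coupling enzyme GAPDH (100 nM final) supplies unstable 1,3-BPG in-well.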
# Pin1 inh – blocks the human prolyl isomerase Pin1 | Q13526 | Pin1 FP peptide displacement, HiFluor488, 10 min | Potency, µM (series often up to 115 µM), most hits filed as inhibitors | 0.009% of 390,000 active | AID 504891; active means well fitted inhibition curve with a large enough effect in the polarisation, with a control signal flat, not every such curve was filed as active; inconclusive means small, poorly fitted or top-dose-only effect, or effect the other way, or a change in a side signal; inactive means no such curve, though single readings can be large or run the other way; the % refers to the polarisation
# Target sequence (Q13526 whole entry, looked up): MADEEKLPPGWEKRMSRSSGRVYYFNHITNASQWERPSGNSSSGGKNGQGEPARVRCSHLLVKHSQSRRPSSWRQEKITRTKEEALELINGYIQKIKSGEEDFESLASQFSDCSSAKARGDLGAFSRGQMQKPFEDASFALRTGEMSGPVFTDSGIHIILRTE
# B2AR arrestin – recruits beta-arrestin to the human beta2-adrenergic receptor | P07550 | beta-arrestin recruitment to beta2AR, cell-based reporter | Potency, µM (titrated, usually from 46.1 µM), usual class: activators | 0.02% of 330,000 active; further: nearly all actives have a fitted effect of over 65% in size
# GLS inh – blocks human kidney-isoform glutaminase activity. GLS enzymatic activity, qHTS titration. Potency, µM (top dose mostly 45.5 µM), actives largely listed as inhibitors. 0.21% of 410,000 active. O94925. AID 624170
#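 Coupled fluorescence readout: glutamate oxidase/HRP/Amplex Red detect glutamate formed by hKGA from L-glutamine (1 mM solution added). Buffer 45 mM KH2PO4 pH 8.2, 0.02% Tween-20; reads at t0 and 30 min RT.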
# Chronic BCR inh – blocks chronic active B-cell receptor signaling. ABC-DLBCL IkBa-CBG/CBR reporter, luminescence ratio, 4 h. Potency, µM (doses to about 46.1 µM), most hits filed as inhibitors. 0.05% of 340,000 active; active means well fitted inhibition curve with a large enough effect in the signal ratio, with a control signal flat, not every such curve was filed as active; inconclusive means small, poorly fitted or top-dose-only effect, or effect the other way, or a change in a side signal; the % refers to the signal ratio
#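 TMD8 human ABC-DLBCL cells with doxycycline-inducible IκBα–green luciferase fusion and unfused red luciferase, in 0.5% FBS medium; compounds up to 46 uM, 4 h at 37C. Green/red luminescence ratio, filter-overlap corrected, fitted to concentration-response curves.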
# Tb PFK block – T. brucei PFK enzyme inhibition. T. brucei PFK, ADP-Glo luminescence. O15648. Potency, µM (series often up to 57.5 µM), usual class: inhibitors. AID 485367. 0.17% of 330,000 active; further: nearly all actives have a fitted effect of over 60% in size
# Target sequence (O15648 whole entry, looked up): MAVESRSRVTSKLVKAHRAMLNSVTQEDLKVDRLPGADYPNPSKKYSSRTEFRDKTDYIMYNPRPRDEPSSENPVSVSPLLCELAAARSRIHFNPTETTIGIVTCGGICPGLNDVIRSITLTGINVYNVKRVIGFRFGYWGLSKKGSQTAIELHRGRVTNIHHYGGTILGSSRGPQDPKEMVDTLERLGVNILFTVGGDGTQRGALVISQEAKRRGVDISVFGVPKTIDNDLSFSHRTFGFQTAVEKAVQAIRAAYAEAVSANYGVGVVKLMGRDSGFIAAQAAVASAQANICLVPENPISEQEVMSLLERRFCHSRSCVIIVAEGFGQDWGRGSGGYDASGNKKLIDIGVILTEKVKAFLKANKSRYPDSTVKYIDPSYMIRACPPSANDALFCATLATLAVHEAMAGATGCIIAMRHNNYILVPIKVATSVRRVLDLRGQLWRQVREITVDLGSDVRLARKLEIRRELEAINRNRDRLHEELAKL
#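 ADP-Glo luminescence quantified ADP after 45 min at room temperature, with 1.25 nM T. brucei PFK, 0.1 mM ATP and 0.5 mM fructose-6-phosphate in pH 8.0 TEA buffer. qHTS titrations up to 57 µM; curves classified by quality.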
# A number is an active result; 0 = inactive; ? = inconclusive; - = no result shown. An excerpt weighted towards active compounds, which were near 0.42% of everything screened. Unless noted, the call rests on the fitted dose curve; in most records, active means well fitted curve in the direction sought with a large enough effect; inconclusive means small, poorly fitted or top-dose-only effect, or another doubt; inactive means no such curve, though single readings can be large; an effect the other way counts as inactive or inconclusive.
SMILES,PGK inhibitor,Pin1 inh,B2AR arrestin,GLS inh,Chronic BCR inh,Tb PFK block
O=c1c2ccccc2[se]n1-c1ccccc1,0,0,0,6.31µM,?,4.78µM
Cc1ccc(-n2sc3ccccc3c2=O)cc1,0,0,0,?,?,9.53µM
CC(O)(CS(=O)(=O)c1cccc(C(F)(F)F)c1)C(=O)Nc1ccc(C(F)(F)F)cc1 (configuration not stated),0,0,0,0,0,0
Cc1cc(C)n(-c2nc3nonc3nc2Nc2cccc(C)c2C)n1,0,?,0,0,0,0
CN1C(=O)C(=Cc2ccc(Sc3ccccc3)o2)C(=O)N(C)C1=O,0,0,0,4.47µM,0,0
CCn1ncc(-c2ccnc3cc(C(=O)O)nn23)c1C,?,?,0,3.16µM,0,?
O=C1NC(=S)N(c2ccc(F)cc2)C(=O)/C1=C\c1ccoc1,10µM,?,0,0,0,0
CN1C(=O)/C(=C/C=C/c2ccco2)C(=O)NC1=S,28.2µM,?,0,-,0,?
O=C1NC(=O)N(Cc2ccco2)C(=O)/C1=C/C=C/c1ccco1,?,?,0,0,0,30.1µM
O=c1cc(-c2ccc(O)cc2)oc2c(C3O[C@H](CO)[C@@H](O)[C@H](O)[C@H]3O)c(O)cc(O)c12 (some centres not stated),0,?,0,0,0,0
CC(O)CN1CCN(CC(=O)[O-])CCN(CC(=O)[O-])CCN(CC(=O)[O-])CC1.[Gd+3] (configuration not stated),-,-,-,0,-,-
Clc1ccc(C(c2ccc(Cl)cc2)n2cc[n+](CC(OCc3ccc(Cl)cc3Cl)c3ccc(Cl)cc3Cl)c2)cc1 (configuration not stated),0,0,0,14.1µM,?,0
O=C1NC(=O)C(=Cc2ccco2)C(=O)N1,11.2µM,?,-,11.2µM,-,-
O=C1NC(=S)N(c2ccc(F)cc2)C(=O)/C1=C/c1ccco1,-,-,0,-,0,6.75µM
CN1CCN(c2ccc(/C=C3\C(=O)NC(=S)N(c4cccc(Br)c4)C3=O)o2)CC1,0,?,0,11.2µM,?,0
CC(C)OP(=O)(c1ccc(N(C)C)cc1)C(O)c1ccc(Br)cc1 (configuration not stated),0,0,0,0,?,0
N#Cc1ccc(NC(=O)CN2C(=O)NC3(CCCCCCC3)C2=O)cc1Cl,0,0,0,0,?,0
O=c1oc2cc(Br)ccc2n1Cc1ccccc1,0,0,0,0,?,0
Cc1cc(/C=C2\C(=O)NC(=O)N(Cc3ccccc3)C2=O)c(C)n1-c1ccc(Cl)c(C(=O)O)c1,12.6µM,0,0,10µM,0,0
[Hg+][c]1ccccc1,-,-,-,12.6µM,-,-
C[C@]12CC[C@H](O)C[C@H]1CCC1C2CC[C@]2(C)[C@@H](c3ccc(=O)oc3)C[C@H]3O[C@]132 (some centres not stated),-,-,-,0,-,-
COc1ccc(OC)c(N2C(=O)/C(=C/c3ccco3)C(=O)NC2=S)c1,3.55µM,?,0,0,0,?
CCOc1cc(/C=N/NC(=O)c2ccc(N(C)S(=O)(=O)c3ccccc3)cc2)ccc1OC,0,0,0,0,?,0
C#C[C@]1(OC(=O)CCCCCC)CC[C@H]2C3CCC4=CC(=O)CC[C@@H]4[C@H]3CC[C@@]21C (some centres not stated),-,-,-,0,-,-
CCOc1ccc(NS(=O)(=O)c2ccc(Cl)c(N=Nc3c(O)[nH]c(=S)[nH]c3=O)c2)cc1Br,22.4µM,-,-,0,-,-
SMILES,PGK inhibitor,Pin1 inh,B2AR arrestin,GLS inh,Chronic BCR inh,Tb PFK block
O=C(Nc1ccc(OC(F)(F)F)cc1)C1CCN(S(=O)(=O)c2cccs2)CC1,0,?,-,0,-,-
CN(C)[C@@H](Cc1ccccc1)c1ccccc1,-,-,-,0,-,-
Cc1c(Cl)cccc1NC(=O)CN1C(=O)C(C)N=C(c2ccccc2)c2ccccc21 (configuration not stated),0,0,-,0,-,-
Cc1nc2ccc(Nc3nc4cc(S(=O)(=O)N5CCOCC5)ccc4o3)cc2s1,0,0,0,0,0,0
Cc1[nH]c2ccccc2c1P(=S)(c1ccccc1)c1ccccc1,-,0,-,-,-,-
Cc1nn(C(C)(C)C)c(C)c1/C=N/OC(=O)Nc1ccc(Cl)c(Cl)c1,0,0,0,0,0,16.9µM
CC1Oc2cc3c(-c4c(O)cc(O)c5c(O)c6c(cc45)OC(C)C(C)C6=O)c(O)cc(O)c3c(O)c2C(=O)C1C (configuration not stated),0,?,0,7.94µM,?,0
O=C(Cn1c(=O)oc2cc(S(=O)(=O)NCc3ccccc3)ccc21)N(CCO)Cc1ccccc1,0,0,-,0,?,-
CCCc1cc(N2CCN(c3cccc(C)c3C)CC2)n2cnnc2n1,0,?,-,0,-,-
Cc1ccc(N2C(=O)NC(=O)/C(=C/c3ccc(-c4ccc(C(=O)O)c(Cl)c4)o3)C2=O)cc1,0,?,0,11.2µM,0,0
CN1C(=O)C(=Cc2ccc(Sc3ccccc3)o2)C(=O)N(C)C1=S,0,0,-,0,-,-
C=CCC1(C(C)CCC)C(=O)N=C(S)NC1=O (configuration not stated),-,-,-,0,-,-
Nc1nc(/C(=C/CC(=O)O)C(=O)NC2C(=O)N3C(C(=O)O)=CCSC23)cs1 (configuration not stated),-,-,-,25.1µM,-,-
C=CCC1(C(C)CCC)C(=O)NC(=O)NC1=O (configuration not stated),-,-,-,0,-,-
Cc1nc2cc(-c3ccccc3)sc2c(=O)n1N,10µM,0,0,0,?,0
CCCCc1ccc(C(=O)O)nc1,0,0,0,0,0,0
[Cl-].[Cl-].[Hg+2],-,-,-,0,-,-
COC12c3ccccc3-c3ccccc3C1C(C(=O)O)C2C(=O)O (configuration not stated),-,-,-,17.8µM,-,-
Cc1cccc(N2C(=O)NC(=O)/C(=C/c3ccc([N+](=O)[O-])o3)C2=O)c1,?,?,0,7.08µM,0,?
O=P(Nc1cccnc1)(Oc1ccccc1Cl)Oc1ccccc1Cl,0,0,0,0,0,0
COc1ccc(/C=C2\C(=O)NC(=S)N(C)C2=O)cc1C,10µM,-,0,0,0,0
